Results filed as inconclusive are left out. A call without a number means that no potency is given here. The source made the active and inactive calls. Calls follow the shape of the dose curve; as a rule, active = well fitted inhibition curve with a large enough effect; inconclusive = small, poorly fitted or top-dose-only effect; inactive = flat fitted curve, though single readings scatter.
Columns and labels:
Assay in all cases: qHTS profiling for inhibitors of Plasmodium falciparum proliferation (AID 504749); also: nearly all actives have a fitted effect of over 60% in size
Conditions in all cases: P. falciparum in erythrocytes, SYBR Green DNA, 72 h; series mostly up to 28.7 µM
CP217 = system: CP217
Outline: (§1)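 Infected RBCs, 0.3% parasitemia/2.5% Hct final; cpd 72 h, 37 C, 5% CO2; lysis buffer with saponin/triton/SYBR Green I, o/n RT dark; FI 485/535; norm. to artemisinin (0.29 uM) and DMSO.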

CP237 = system: CP237
Outline: as §1

CP238 = system: CP238
Outline: as §1

CP247 = system: CP247
Outline: as §1

CP250 = system: CP250
Outline: as §1

CP252 = system: CP252
Outline: as §1

CP256 = system: CP256
Outline: as §1

CP262 = system: CP262
Outline: as §1

CP265 = system: CP265
Outline: as §1

CP260 = system: CP260
Outline: as §1
Potency is read from the fitted curve at half-maximal effect.

SMILES	Potency (CP217)	Potency (CP237)	Potency (CP238)	Potency (CP247)	Potency (CP250)	Potency (CP252)	Potency (CP256)	Potency (CP262)	Potency (CP265)	Potency (CP260)
CNC(C)C(O)c1ccc(O)cc1 (stereo not drawn)	inactive	inactive	inactive	inactive	inactive	inactive	inactive	inactive	inactive	–
c1ccc(C2(N3CCCC3)CCCCC2)cc1	8.91 µM (active)	11.2 µM (active)	–	7.94 µM (active)	–	–	–	–	–	8.91 µM (active)
C[C@@H](Cc1ccccc1)NCCC(c1ccccc1)c1ccccc1	–	inactive	inactive	–	–	inactive	–	–	–	–
CCC1C(C)=NN=C(c2ccc(OC)c(OC)c2)c2cc(OC)c(OC)cc21 (stereo not drawn)	inactive	–	inactive	inactive	inactive	inactive	inactive	inactive	inactive	inactive
CCCCCCCCCC(=O)O[C@H]1CC[C@H]2[C@@H]3CCC4=CC(=O)CC[C@]4(C)[C@H]3CC[C@]12C	inactive	inactive	inactive	inactive	inactive	inactive	inactive	inactive	inactive	–
CCC(C)(S(=O)(=O)CC)S(=O)(=O)CC	inactive	inactive	inactive	inactive	–	inactive	inactive	inactive	inactive	–
Oc1cccc[c]1[Hg][Cl]	8.91 µM (active)	10 µM (active)	11.2 µM (active)	8.91 µM (active)	–	12.6 µM (active)	11.2 µM (active)	–	10 µM (active)	5.62 µM (active)
CCOP(=O)(OCC)O/C(=C/Cl)c1ccc(Cl)cc1Cl	–	inactive	inactive	–	inactive	inactive	inactive	inactive	–	–
C=CCN1CC[C@]23c4c5ccc(O)c4O[C@H]2[C@@H](O)C=C[C@H]3[C@H]1C5	inactive	inactive	inactive	–	inactive	inactive	inactive	inactive	inactive	inactive
O=C1CN=C(c2ccccc2)c2cc(Cl)ccc2N1CC1CC1	inactive	inactive	inactive	–	inactive	inactive	inactive	inactive	inactive	–
CC12NC(Cc3ccccc31)c1ccccc12 (stereo not drawn)	–	–	–	–	inactive	–	–	inactive	8.91 µM (active)	–
S=C(S)N1CCNCC1	inactive	inactive	inactive	inactive	inactive	inactive	inactive	inactive	inactive	–
N#CC1(N2CCCCC2)CCCCC1	inactive	inactive	inactive	inactive	inactive	inactive	inactive	inactive	inactive	–
C[C@]12CCC(=O)C[C@@H]1CC[C@@H]1[C@@H]2CC[C@]2(C)[C@@H](O)CC[C@@H]12	inactive	inactive	inactive	inactive	–	inactive	inactive	inactive	inactive	–
CC1CCC(C(C)C)C(OC(=O)c2ccccc2N)C1 (stereo not drawn)	inactive	–	inactive	inactive	inactive	inactive	inactive	inactive	inactive	inactive
CN1CCCC(=C(c2cccs2)c2cccs2)C1	–	4.47 µM (active)	–	–	inactive	–	inactive	–	–	–
N#CC(C#N)=Cc1cc(O)c(O)c(O)c1	–	8.91 µM (active)	–	8.91 µM (active)	11.2 µM (active)	–	–	15.1 µM (active)	–	6.31 µM (active)
Cc1sc2ccccc2c1CC1=NCCN1	inactive	–	inactive	inactive	inactive	inactive	inactive	inactive	inactive	inactive

From PubChem BioAssay (NCATS)
